About 83,000 compounds went through this panel and 20% of them were active in at least one assay; those are over-represented in the sample as a whole.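 96-well plates, one dose, 48 hours. Percent growth reported; active if below 10.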 A number with no mark means an inactive call. Active and inactive are the calls of the source.
Key:
Assay in all cases: NCI-60 one-dose screen, 48 h (100 = growth as untreated, 0 = no growth, -100 = all killed)
Settings in all cases: 10 µM unless noted
[1] = system: SR leukemia
[2] = system: RPMI-8226 leukemia
[3] = system: OVCAR-5 ovarian
[4] = system: OVCAR-4 ovarian
[5] = system: SK-OV-3 ovarian
[6] = system: IGROV1 ovarian
[7] = system: OVCAR-3 ovarian
[8] = system: HS 578T breast
[9] = system: NCI/ADR-RES ovarian
[10] = system: OVCAR-8 ovarian

SMILES	growth [1]	growth [2]	growth [3]	growth [4]	growth [5]	growth [6]	growth [7]	growth [8]	growth [9]	growth [10] [%]
C#CCN(C)CCCOc1ccc(NCc2ccc(/C=C/C(=O)NO)cc2)cc1Cl	9.72% (active)	8.55% (active)	6.62% (active)	22.4%	-11.3% (active)	-35.7% (active)	11%	10.7%	-8.39% (active)	
CCOC(=O)c1cccc(NC2=C(Cl)C(=O)C(C)=C(C)C2=O)c1	27.7%	26.8%	105%		107%	32.2%	99.8%	95.9%	102%	
C#CCN(C)CCCOc1ccc(NC(=O)CCCCCCCCC(=O)NO)cc1Cl	32.7%	40.2%	68.8%	74.3%	84.8%	71.5%	73.7%	70.3%	82.7%	
NC1[C@H]2CN(c3cnc(C(=O)Nc4cc(F)cc5cccnc45)cn3)C[C@@H]12 (stereo partly drawn)	8.36% (active)	68.9%		17.4%	93.2%	29.4%	2.08% (active)	77.2%	85.3%	
NS(=O)(=O)c1ccc(Nc2nc(N/N=C/C=C/c3ccccc3)nc(Nc3ccccc3)n2)cc1	14.9%	28.5%	99.2%	49.6%	78.3%	36.8%		39.7%	91.1%	
NS(=O)(=O)c1ccc(Nc2nc(N/N=C/c3ccc4c(c3)OCO4)nc(Nc3ccccc3)n2)cc1	20%	54.3%	90.8%	55.5%	65.7%	36.6%		52%	90.9%	
COc1cc2oc(-c3cccc(NC(=O)c4cccc([N+](=O)[O-])c4)c3)cc(=O)c2c(OC)c1OC	55.2%	48.8%	72.1%	37.6%	85.9%	64.6%	59%	-10.3% (active)	34.6%	
C#C[C@]1(O)CC[C@H]2[C@@H]3CC=C4c5sc(N(C)c6ccccc6)nc5CC[C@]4(C)[C@H]3CC[C@@]21C	43.7%	2.94% (active)	92.5%	94%	98.7%	107%		89.8%	82.1%	
CC1(C)CC[C@]23CC[C@]4(C)[C@H](CC[C@@H]5[C@@]6(C)CC[C@H](N)C(C)(C)[C@@H]6CC[C@]54C)[C@H]2[C@H]1OC3	-22.5% (active)	-24.1% (active)	112%	96.7%	101%	69.9%	70.2%	94.4%	2.93% (active)	
O=S(=O)(NCCCNc1nccc(-c2[nH]c(-c3ccccc3)nc2-c2ccc(F)c(O)c2)n1)c1cccc2ccccc12	28.6%	4.6% (active)	146%	81.9%	103%	58.3%	88.4%	40.7%	91.1%	
Oc1[nH]c2ccc(Cl)cc2c1N=Nc1nc(N=Nc2c(O)[nH]c3ccc(Cl)cc23)nc(N2CCOCC2)n1	29.2%	36.4%	95.1%	78.7%	55.5%	55%	52.7%	-7.82% (active)	98.1%	
CN(C)c1cccc2c(S(=O)(=O)Nc3cccc(-c4csc(NC(=O)CCCCCN5CCN(CCO)CC5)n4)c3)cccc12	-9.78% (active)	47.2%			107%	86.1%		85.1%	103%	89
COC(=O)c1cccc(NC2=C(Cl)C(=O)C(C)=C(C)C2=O)c1	30%	58.3%	101%	-36.7% (active)	106%	56.2%	94.2%	88.1%	98.2%	
CCOC(=O)C1=C(C)NC(C)=C(C(=O)OCc2ccccc2)C1c1cccc(C#N)c1 (stereo not drawn)	21.7%	32.3%	61.3%	71.5%	75.1%	42.1%	23.6%	40.2%	22.7%	
O=c1c2ccccc2cc2n1CCN=C2c1ccccc1	93.6%	99.2%	108%	97.7%	103%	116%		92.6%	99.7%	
O=C1[C@@H]2Cc3c([nH]c4ccccc34)[C@H](c3ccc(Cl)cc3)N2C(=O)CN1C1CCN(Cc2ccccc2)CC1	4.81% (active)	21.8%	85.5%	54.4%	89.6%	43.3%		65.5%	52.6%	
O=C(CSc1nnc(-c2ccc(Cl)cc2)n1-c1ccccc1)Nc1cccc(F)c1	37.2%	40.5%	41.9%	-46.4% (active)	78.6%	20.3%	51.9%	28%	37%	
Brc1ccc(-c2cc(-c3ccc4c(c3)OC=CO4)n[nH]2)s1	54.7%	93.6%	105%	88%	88.1%	81%		92.2%	76.8%	
CCCCCCNC(=O)Oc1ccc(/C(=C(/C)c2ccc(Cl)cc2)c2ccc(OCCN3CCCCCC3)cc2)cc1	2.59% (active)	64.3%			96%	68.4%		63.8%	79.4%	78.2
CC(Nc1ncnc2ccc(-c3cnc(N)nc3)cc12)c1ccccc1 (stereo not drawn)	15.1%	28.2%	28.7%		27.3%	-13.4% (active)	43.8%	5.98% (active)	53%	
COC(=O)CNC(=O)c1cccc(-c2cc(=O)c3c(OC)c(OC)c(OC)cc3o2)c1	85%	94.8%	98.1%	102%	118%	99.1%		99.7%	99.5%	
C=C(C)[C@@H]1CC[C@]2(COCCCNCCCN)CC[C@]3(C)[C@H](CC[C@@H]4[C@@]5(C)CC[C@H](O)C(C)(C)[C@@H]5CC[C@]43C)[C@@H]12	-33.1% (active)	-35.3% (active)	-95.3% (active)	-68.5% (active)	105%	-82.9% (active)	-77.5% (active)	-49.1% (active)	-65.5% (active)	
CCCc1[nH]c(-c2cc(N)ccc2Cl)c2c1C(=O)CCCC2	85.8%	89.7%	94.7%	95.9%	103%	91.6%		89.9%	95.2%	
COc1ccc(/C=N/NC(=O)CSc2nc(-c3cnccn3)cc(-c3cccs3)c2C#N)cc1OC	81.8%	70.5%		97.6%	120%	104%	99%	69.8%	96.6%	
Cc1ccc(NC2=C(Cl)C(=O)c3nc(C)ccc3C2=O)c(C)c1	10.3%	-10.4% (active)	-1.15% (active)	-96.5% (active)	117%	-58.8% (active)	-98.6% (active)	6.94% (active)	4.37% (active)	
N#CC1=C2NCCCNc3oc(nc3C#N)Cc3ccccc3CC(=N1)O2	36.6%	19.9%	102%		102%	93.4%		92.4%	97.8%	
CC(C)(O)c1cncc(-c2ccc3ncc(C#N)c(N4CCc5cc(F)c(Cl)cc54)c3c2)c1	11.8%	13.5%	16.7%	-1.6% (active)	-22.1% (active)	-14.5% (active)	9.12% (active)	-28% (active)	14.8%	
CCOC(=O)c1c(NCC(=O)Nc2cccc([N+](=O)[O-])c2)sc(C(C)=O)c1C	0.317% (active)	-14.1% (active)	1.07% (active)	4.88% (active)	-13.4% (active)	22%	-37.2% (active)	-23.9% (active)	-28.3% (active)	
Nc1nc(=O)n([C@H]2C[C@H](O)[C@@H](CO)O2)cc1C=O	107%	110%	94.2%	78.1%	116%	106%	116%	129%	9.49% (active)	

Source: PubChem BioAssay (NCI)
